Our source for the composite z-score and z-score values is PubChem BioAssay.

Active and inactive are the calls of the source.

For assay [1], the system named is PRMT1 (protein arginine N-methyltransferase 1). The experiment in a line: PRMT1 binders on small-molecule microarrays, primary screen, biochemical, small-molecule microarray, 635 nm fluorescence (AID 1088).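 Note: binding of Prmt1 protein to compounds spotted on small-molecule microarray slides.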 The settings on record: small-molecule microarray binding, higher = more signal.
Assay [2] in a line: yeast growth modulation, basal conditions, primary screen, YJM789 clinical isolate, OD600, 24 h (AID 1089).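 Note: growth of clinical yeast isolate S. cerevisiae YJM 789 seeded 1000 cells per well; test concentration not given here.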 As to conditions: S. cerevisiae YJM789 growth, higher = more signal, called active from +8 up or from −8 down.
Assay [3] is described as follows: fission yeast growth modulation, primary screen, strain 972, OD600, 24 h, no modulator (AID 1090).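 Note: basal condition with compound alone and no growth modifier present; test concentration not given here.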 The settings on record: S. pombe 972 growth, higher = more signal, called active from +8 up or from −8 down.
A short description of assay [4]: S. cerevisiae growth modulation with rapamycin, primary screen, strain BY4716, OD600, 96 h (AID 1091). Note: test concentration not given here. The settings on record: higher = more signal, called active from +8 up or from −8 down.
Assay [5] has as its target Torsin-1A-interacting protein 2 (Homo sapiens) (UniProt Q8NFQ8). As to the kind of experiment: LULL1 binders on small-molecule microarray, primary screen, cell lysate, human LULL1 lysate, 635/667 nm fluorescence (AID 1092).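 Note: probe is lysate of COS7 cells overexpressing human LULL1; score merges per-feature 667 nm fluorescence with signal-to-noise.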 The settings on record: hLULL1 lysate binding, 635 nm fluorescence, higher = more signal.
Assay [6] can be described thus: E. coli growth modulation, two-sided OD650, primary screen, E. coli filamentation project, strain DRC41, 24 h (AID 1093).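 Note: MC1000 strain lacking acrAB efflux and sulA so SOS filamentation is blocked; test concentration not given here.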 As to conditions: OD650, 24 h, higher = more signal, called active from +8 up or from −8 down.
The nature of assay [7]: small-molecule microarray binders of probe aLefty2, primary screen, biochemical, biotinylated probe, 635/667 nm fluorescence (AID 1094).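 Note: score merges spot fluorescence near 667 nm with spot signal-to-noise ratio.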 As to conditions: higher = more signal.
Assay [8] relates to Noggin (protein binding on small-molecule microarray). As to the kind of experiment: Noggin binders on small-molecule microarray, primary screen, biochemical, 635/667 nm fluorescence (AID 1095).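 Note: score merges 667 nm feature fluorescence with signal to noise over triplicate slides.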 The settings on record: 635 nm fluorescence, higher = more signal.
In assay [9] the target is Neurogenic locus notch homolog protein 3 (Homo sapiens) (UniProt Q9UM47). The experiment in a line: NOTCH3 binders on small-molecule microarray, primary screen, biochemical, 635/667 nm fluorescence (AID 1096). As to conditions: NOTCH3 binding, 635 nm fluorescence, higher = more signal.
Assay [10] can be described thus: small-molecule microarray binders of probe aEGFR, primary screen, biochemical, biotinylated probe, 635/667 nm fluorescence (AID 1097).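 Note: probe is a biotinylated anti-EGFR antibody binding compounds printed on slides; score combines fluorescence near 667 nm and signal to noise of each spot.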 As to conditions: higher = more signal.
In assay [11] the test system is Plasmodium falciparum Sir2 (PF13_0152, Sir2A). The experiment in a line: pfSir2 binders on small-molecule microarrays, primary screen, biochemical, small-molecule microarray, 635 nm fluorescence (AID 1098).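 Note: score merges spot fluorescence intensity with its signal-to-noise ratio.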 As to conditions: small-molecule microarray binding, fluorescence 635 nm; higher = more signal.
Assay [12] is described as follows: small-molecule microarray binders of probe aDKK1, primary screen, biochemical, biotinylated probe, 635/667 nm fluorescence (AID 1099).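 Note: score merges 667nm spot fluorescence with signal to noise across triplicate slides; reference of the scale not given here.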 The settings on record: higher = more signal.
Assay [13] in a line: small-molecule microarray binders of probe aCHRDL2, primary screen, biochemical, biotinylated probe, 635/667 nm fluorescence (AID 1100). As to conditions: higher = more signal.
The nature of assay [14]: splicing luciferase reporter signal modulators, primary screen, spliceosome inhibition project, cell-based, HEK293, splice +/- reporter (AID 1101).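 Note: HEK293 cells carrying a splicing-competent luciferase reporter gene; test concentration not given here.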 The settings on record: luminescence, 24 h, higher = more signal, called active from +8 up or from −8 down.
The target of assay [15] is Fibroblast growth factor 10 (Homo sapiens) (UniProt O15520). As to the kind of experiment: FGF10 binders on small-molecule microarrays, primary screen, biochemical, small-molecule microarray, 635 nm fluorescence (AID 1102). As to conditions: FGF10 binding, fluorescence 635 nm, higher = more signal.
For assay [16], the system named is glycogen synthase kinase-3 (GSK3A per assay name; protocol says GSK3B). As to the kind of experiment: GSK3 binders on small-molecule microarrays, primary screen, biochemical, small-molecule microarray, 635 nm fluorescence, GSK3A (AID 1103). Note: the record names both GSK3A and GSK3B. The settings on record: small-molecule microarray binding, fluorescence 635 nm; higher = more signal.
Assay [17] concerns the target Epidermal growth factor receptor (Homo sapiens) (UniProt P00533). The experiment in a line: EGFR binders on small-molecule microarrays, primary screen, biochemical, small-molecule microarray, 635 nm fluorescence (AID 1104).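 Note: score merges 667 nm emission intensity with spot signal to noise over triplicate slides.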 The settings on record: EGFR binding, higher = more signal.
Assay [18] deals with Follistatin-related protein 3 (Homo sapiens) (UniProt O95633). The experiment in a line: FSTL3 binders on small-molecule microarrays, primary screen, biochemical, small-molecule microarray, 635 nm fluorescence (AID 1105).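 Note: score merges emission near 667 nm and signal to noise per printed spot across three slides.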 As to conditions: FSTL3 binding, higher = more signal.
Assay [19] addresses Dickkopf-related protein 1 (Homo sapiens) (UniProt O94907). The experiment in a line: DKK1 binders on small-molecule microarrays, primary screen, biochemical, small-molecule microarray, 635 nm fluorescence scan (AID 1106).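 Note: score merges emission near 667 nm with signal to noise over three replicate slides.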 The settings on record: DKK1 binding, higher = more signal.
The test system of assay [20] is Inhibin beta A chain (activin A). The experiment in a line: INHBA (activin A) binders on microarrays, primary screen, biochemical, small-molecule microarray, 635 nm fluorescence scan (AID 1107).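 Note: mouse activin A protein probed at 4.33 µg/mL on printed slides; score merges bound-protein fluorescence near 667 nm with spot signal-to-noise.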 The settings on record: small-molecule microarray binding, higher = more signal.

Sequence of Fibroblast growth factor 10 (Homo sapiens) (O15520 whole entry, looked up): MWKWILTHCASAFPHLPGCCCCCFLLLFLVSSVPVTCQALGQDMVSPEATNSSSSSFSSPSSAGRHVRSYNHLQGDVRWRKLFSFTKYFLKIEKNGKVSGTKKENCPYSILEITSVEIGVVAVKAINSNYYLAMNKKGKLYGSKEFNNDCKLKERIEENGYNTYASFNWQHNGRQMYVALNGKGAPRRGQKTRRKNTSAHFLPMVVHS
Sequence of Neurogenic locus notch homolog protein 3 (Homo sapiens) (Q9UM47 whole entry, looked up): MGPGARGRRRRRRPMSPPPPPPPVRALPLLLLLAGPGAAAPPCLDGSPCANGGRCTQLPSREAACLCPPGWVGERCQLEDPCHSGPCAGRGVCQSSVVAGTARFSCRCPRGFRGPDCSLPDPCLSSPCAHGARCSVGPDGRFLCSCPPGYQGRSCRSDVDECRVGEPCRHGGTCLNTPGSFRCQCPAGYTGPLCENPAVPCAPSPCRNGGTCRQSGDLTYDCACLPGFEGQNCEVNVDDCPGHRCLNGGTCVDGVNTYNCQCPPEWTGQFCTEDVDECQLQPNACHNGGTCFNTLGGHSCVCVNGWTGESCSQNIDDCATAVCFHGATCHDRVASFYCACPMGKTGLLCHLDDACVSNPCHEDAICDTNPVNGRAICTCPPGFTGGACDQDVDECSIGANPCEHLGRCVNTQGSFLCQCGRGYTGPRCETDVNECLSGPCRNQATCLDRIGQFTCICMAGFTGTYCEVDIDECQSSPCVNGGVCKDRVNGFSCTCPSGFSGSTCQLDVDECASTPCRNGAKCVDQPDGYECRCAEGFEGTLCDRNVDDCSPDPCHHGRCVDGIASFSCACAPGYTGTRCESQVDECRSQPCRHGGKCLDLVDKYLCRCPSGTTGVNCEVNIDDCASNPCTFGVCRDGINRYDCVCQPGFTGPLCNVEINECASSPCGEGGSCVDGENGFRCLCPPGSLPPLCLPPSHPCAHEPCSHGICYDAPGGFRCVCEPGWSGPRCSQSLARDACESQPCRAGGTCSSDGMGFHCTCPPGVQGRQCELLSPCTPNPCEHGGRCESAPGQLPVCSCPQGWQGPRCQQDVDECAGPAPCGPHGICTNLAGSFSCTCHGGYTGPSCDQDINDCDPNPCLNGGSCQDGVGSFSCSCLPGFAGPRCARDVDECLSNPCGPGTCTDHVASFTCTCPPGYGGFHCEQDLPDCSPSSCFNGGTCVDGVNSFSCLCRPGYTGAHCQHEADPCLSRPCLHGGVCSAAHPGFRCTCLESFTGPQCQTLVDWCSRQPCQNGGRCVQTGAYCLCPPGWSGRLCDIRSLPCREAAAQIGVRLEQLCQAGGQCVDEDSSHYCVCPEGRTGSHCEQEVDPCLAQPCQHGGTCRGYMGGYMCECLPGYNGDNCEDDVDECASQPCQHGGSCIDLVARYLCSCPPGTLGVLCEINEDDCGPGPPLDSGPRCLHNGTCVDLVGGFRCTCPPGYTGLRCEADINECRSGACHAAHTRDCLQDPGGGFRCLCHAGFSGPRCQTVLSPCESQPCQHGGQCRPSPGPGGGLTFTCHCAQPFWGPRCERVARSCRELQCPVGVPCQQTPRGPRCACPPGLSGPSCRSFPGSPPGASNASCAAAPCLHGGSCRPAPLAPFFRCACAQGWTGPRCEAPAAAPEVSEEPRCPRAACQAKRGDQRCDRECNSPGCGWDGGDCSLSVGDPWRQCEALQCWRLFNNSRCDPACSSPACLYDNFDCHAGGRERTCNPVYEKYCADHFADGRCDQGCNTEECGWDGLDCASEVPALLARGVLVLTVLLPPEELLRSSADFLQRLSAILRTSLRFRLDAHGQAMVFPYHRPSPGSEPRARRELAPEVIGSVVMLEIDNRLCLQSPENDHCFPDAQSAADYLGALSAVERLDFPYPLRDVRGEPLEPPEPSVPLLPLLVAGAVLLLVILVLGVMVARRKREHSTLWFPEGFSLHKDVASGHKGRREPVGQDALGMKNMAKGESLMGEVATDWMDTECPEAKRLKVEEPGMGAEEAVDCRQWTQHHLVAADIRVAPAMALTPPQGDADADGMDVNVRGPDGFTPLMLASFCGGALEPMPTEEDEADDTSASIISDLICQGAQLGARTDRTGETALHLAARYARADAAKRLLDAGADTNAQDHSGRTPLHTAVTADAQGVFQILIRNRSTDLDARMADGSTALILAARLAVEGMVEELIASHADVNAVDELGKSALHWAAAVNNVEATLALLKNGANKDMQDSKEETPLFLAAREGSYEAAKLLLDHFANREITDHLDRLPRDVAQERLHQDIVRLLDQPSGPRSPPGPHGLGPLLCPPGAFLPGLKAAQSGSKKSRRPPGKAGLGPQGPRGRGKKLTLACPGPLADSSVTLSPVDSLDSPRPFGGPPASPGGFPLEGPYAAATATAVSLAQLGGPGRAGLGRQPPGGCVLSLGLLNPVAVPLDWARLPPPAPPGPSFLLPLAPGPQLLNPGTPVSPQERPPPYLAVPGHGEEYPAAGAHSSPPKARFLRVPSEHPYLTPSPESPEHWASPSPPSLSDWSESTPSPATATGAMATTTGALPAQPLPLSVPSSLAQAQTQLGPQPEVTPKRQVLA
Sequence of Torsin-1A-interacting protein 2 (Homo sapiens) (Q8NFQ8 whole entry, looked up): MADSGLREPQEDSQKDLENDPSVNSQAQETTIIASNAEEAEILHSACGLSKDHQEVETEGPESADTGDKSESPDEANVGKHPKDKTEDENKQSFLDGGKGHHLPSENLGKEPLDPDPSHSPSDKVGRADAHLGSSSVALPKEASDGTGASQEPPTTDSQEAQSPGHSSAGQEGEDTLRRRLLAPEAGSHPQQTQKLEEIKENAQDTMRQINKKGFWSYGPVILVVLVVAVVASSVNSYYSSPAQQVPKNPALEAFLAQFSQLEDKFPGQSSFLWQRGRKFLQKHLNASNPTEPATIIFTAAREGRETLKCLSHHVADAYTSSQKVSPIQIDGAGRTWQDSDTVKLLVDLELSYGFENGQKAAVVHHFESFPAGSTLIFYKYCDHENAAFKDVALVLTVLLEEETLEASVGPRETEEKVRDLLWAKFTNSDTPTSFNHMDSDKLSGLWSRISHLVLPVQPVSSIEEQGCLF
Sequence of Epidermal growth factor receptor (Homo sapiens) (P00533 whole entry, looked up): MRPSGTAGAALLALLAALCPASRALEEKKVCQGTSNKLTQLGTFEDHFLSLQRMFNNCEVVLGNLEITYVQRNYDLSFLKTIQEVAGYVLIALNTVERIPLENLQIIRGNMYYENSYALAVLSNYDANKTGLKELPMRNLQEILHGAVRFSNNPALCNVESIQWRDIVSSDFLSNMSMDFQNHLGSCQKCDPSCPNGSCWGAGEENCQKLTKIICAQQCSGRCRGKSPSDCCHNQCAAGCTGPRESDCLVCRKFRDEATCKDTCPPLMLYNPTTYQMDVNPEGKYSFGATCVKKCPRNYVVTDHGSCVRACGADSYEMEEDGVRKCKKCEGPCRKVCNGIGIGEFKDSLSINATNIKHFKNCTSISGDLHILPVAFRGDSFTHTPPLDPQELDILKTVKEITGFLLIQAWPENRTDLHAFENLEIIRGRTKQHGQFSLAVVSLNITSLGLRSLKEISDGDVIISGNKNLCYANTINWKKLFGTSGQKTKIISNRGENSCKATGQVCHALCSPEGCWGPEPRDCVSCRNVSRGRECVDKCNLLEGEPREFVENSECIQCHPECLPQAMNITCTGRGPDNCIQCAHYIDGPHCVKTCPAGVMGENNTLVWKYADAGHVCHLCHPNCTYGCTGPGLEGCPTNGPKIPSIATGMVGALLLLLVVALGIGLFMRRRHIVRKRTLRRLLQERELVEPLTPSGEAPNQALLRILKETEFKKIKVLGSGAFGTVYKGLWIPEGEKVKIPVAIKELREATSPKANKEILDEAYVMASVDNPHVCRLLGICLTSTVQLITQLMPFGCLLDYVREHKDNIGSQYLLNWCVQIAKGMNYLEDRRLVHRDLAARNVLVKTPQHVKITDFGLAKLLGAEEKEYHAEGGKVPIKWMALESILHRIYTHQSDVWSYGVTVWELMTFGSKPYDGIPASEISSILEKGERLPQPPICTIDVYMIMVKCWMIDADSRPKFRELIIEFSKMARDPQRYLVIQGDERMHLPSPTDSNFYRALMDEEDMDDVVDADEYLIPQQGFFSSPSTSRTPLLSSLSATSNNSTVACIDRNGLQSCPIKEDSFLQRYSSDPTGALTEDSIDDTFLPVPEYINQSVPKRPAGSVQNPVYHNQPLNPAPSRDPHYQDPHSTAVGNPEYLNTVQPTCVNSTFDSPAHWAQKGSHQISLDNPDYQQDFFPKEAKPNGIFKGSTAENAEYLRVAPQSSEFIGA
Sequence of Follistatin-related protein 3 (Homo sapiens) (O95633 whole entry, looked up): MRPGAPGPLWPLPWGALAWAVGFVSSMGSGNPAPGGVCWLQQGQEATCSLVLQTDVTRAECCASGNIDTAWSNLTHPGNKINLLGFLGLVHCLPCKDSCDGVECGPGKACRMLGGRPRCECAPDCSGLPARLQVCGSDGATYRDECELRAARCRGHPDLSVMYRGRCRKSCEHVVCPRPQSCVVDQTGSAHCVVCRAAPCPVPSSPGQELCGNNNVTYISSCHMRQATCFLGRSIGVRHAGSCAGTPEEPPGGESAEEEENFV
Sequence of Dickkopf-related protein 1 (Homo sapiens) (O94907 whole entry, looked up): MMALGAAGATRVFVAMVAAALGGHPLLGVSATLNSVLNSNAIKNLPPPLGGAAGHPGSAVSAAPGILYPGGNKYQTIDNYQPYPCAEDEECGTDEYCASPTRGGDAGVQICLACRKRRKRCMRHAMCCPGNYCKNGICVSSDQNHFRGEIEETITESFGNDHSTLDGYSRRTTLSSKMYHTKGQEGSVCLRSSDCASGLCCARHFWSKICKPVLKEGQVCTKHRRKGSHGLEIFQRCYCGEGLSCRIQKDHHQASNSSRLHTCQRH

`COc1ccc(NC(=O)O[C@H]2[C@H](OC(=O)Nc3ccccc3)[C@H](OC(=O)Nc3ccccc3)[C@@H](OC)O[C@@H]2CO)cc1`: the composite z-score in assay [1] was found to be 1.55; in assay [5], 2.66; in assay [7] it was 0.31; in assay [8], 0.691; in [9], 0.989; in assay [10], 0.644. Besides, the composite z-score in assay [11] is 1.58; in assay [12], 0.891; in assay [13] it was 0.816; in [15], 1.27; in assay [16], 1.07; in assay [17], -0.171. In addition, the composite z-score in [18] worked out at 0.806; in [19] it was 0.426; in [20] it was 0.593. Besides, the z-score is 0.855 (inactive) in assay [2]; 0.887 (inactive) in assay [3]; 3.25 (inactive) in assay [4]; -0.873 (inactive) in assay [6]; -0.0162 (inactive) in assay [14].

With `O=C1C2C=CC(C(O)c3ccc(F)cc3)N(n3cnnc3)C2C(=O)N1Cc1ccccc1` (stereo not given), the composite z-score in assay [1] is -0.301; in [5], 1.05; in assay [7] it was 0.0137; in assay [8], -0.685; in [9], -0.874; in [10], -0.208. The composite z-score in assay [11] is -0.284; in [12], 0.158; in assay [13] it was 0.384; in assay [15], -0.429; in [16], -0.858; in assay [17] it was -0.273. Also, the composite z-score was -0.0469 in assay [18], -0.44 in assay [19] and 1.12 in [20]. For the same compound, the z-score in [2] was 0.271 (inactive); in assay [3], 0.767 (inactive); in assay [4] it was -0.1 (inactive); in assay [6], -0.997 (inactive); in assay [14], -0.284 (inactive).

For the compound `Cc1cc(C)cc(N2C(=O)CSC2c2cccc([N+](=O)[O-])c2)c1` (stereo not given), the composite z-score in assay [1] was determined as 1.56; in assay [5], 2.39; in [7], 0.154; in assay [8] it was 0.713; in assay [9] it was 1.04; in assay [10] it was 0.213. Besides, the composite z-score stood at 1.13 in assay [11]; 0.94 in assay [12]; 0.398 in assay [13]; 1.15 in assay [15]; 1.29 in assay [16]; 0.279 in assay [17]. The composite z-score in assay [18] was 1.35; in assay [19] it was 0.905; in assay [20] it was -0.639. In addition, the z-score in assay [2] is 0.0032 (inactive); in assay [3], 0.223 (inactive); in [4], 1.37 (inactive); in assay [6] it was 1.58 (inactive); in assay [14] it was 1.07 (inactive).

As to `CCCCCCCCCCC(O)C1C=CC2C(=O)N(C)C(=O)C2N1NC(=O)OC(C)(C)C` (stereo not given), the composite z-score in [1] is 0.76; in assay [5] it was 2.18; in assay [7] it was -0.0725; in assay [8], -0.765; in assay [9] it was 0.0249; in [10], -0.128. Moreover, the composite z-score in [11] was 0.18; in assay [12], -0.0906; in [13] it was 0.0331; in assay [15] it was -0.737; in assay [16], 0.386; in assay [17], -0.0167. In addition, the composite z-score is -0.112 in [18], -0.145 in assay [19] and 0.417 in assay [20]. For the same compound, the z-score in assay [2] is 0.258 (inactive); in assay [3] it was -16.5 (active); in assay [4], -1.97 (inactive); in [6], -2.14 (inactive); in assay [14], 11.3 (active).

Take `O=c1n(-c2ccccc2)c(=O)n2n1CC(COc1ccccc1)=C([C@H](O)CCc1ccccc1)[C@@H]2CO`: the composite z-score in assay [1] is 0.17; in assay [5], -0.173; in assay [7], -0.153; in assay [8], 0.701; in assay [9], -0.196; in [10], -0.08. Also, the composite z-score in assay [11] was -0.0946; in assay [12], -0.342; in assay [13], -0.313; in assay [15], 0.692; in assay [16], -0.0688; in assay [17] it was 0.0867. Moreover, the values for the composite z-score in assay [18], in assay [19] and in assay [20] were 0.0711, 0.291 and 1.03, respectively. The z-score was -1.33 (inactive) in [2]; -1.79 (inactive) in [3]; -0.868 (inactive) in [4]; 2.68 (inactive) in assay [6]; -1.54 (inactive) in assay [14].

For the compound `O=C(NCCCCCNC(=O)/C(Cc1ccccc1)=N/O)OCc1ccccc1`, the composite z-score in assay [1] is -0.276; in assay [5] it was -0.625; in assay [7] it was -0.17; in assay [8], 0.164; in [9], 0.253; in assay [10], -0.127. For the same compound, the composite z-score was -0.263 in assay [11]; -0.314 in [12]; -0.603 in assay [13]; 0.0434 in [15]; -0.201 in assay [16]; 0.445 in assay [17]. Moreover, the composite z-score was 0.206 in assay [18], 0.229 in [19] and -0.182 in [20]. Also, the z-score in assay [2] was -1.72 (inactive); in [3], -1.43 (inactive); in [4] it was -1.89 (inactive); in [6] it was 2.16 (inactive); in assay [14], -1.54 (inactive).
